The source of these data is PubChem BioAssay AID2284203 (EPA ToxCast).

Active and inactive are the calls of the source. Rule for the calls: active = hit-call score of the fitted dose curve at least 0.9, where 1 is the maximum; inactive = score below 0.9.

For this experiment, the target named is human Serotonin Transporter (SET), SLC6A4 (gene 6532) (UniProt P31645). Briefly: ERF_FR_TR_hSLC6A4: Eurofins (ERF) Radioligand Binding LeadHunter Assay for human Serotonin Transporter (SET) human Agonism. As for the experimental part: ERF_FR_TR_hSLC6A4 is a biochemical, single-readout assay that uses extracted gene-proteins in a cell-free assay. Measurements were taken 1 hour after chemical dosing in a 96-well plate. See SET Human Serotonin Transporter Binding (Antagonist Radioligand) Assay, Cerep.ERF_FR_TR_hSLC6A4 is an assay component calculated from the ERF_FR_TR_hSLC6A4 assay. It is designed to measure radioligand binding using a type of binding reporter as detected by scintillation counting with radiometry technology.Data from the assay component ERF_FR_TR_hSLC6A4 was analyzed at the assay endpoint, ERF_FR_TR_hSLC6A4, in the positive analysis fitting direction relative to DMSO as the negative control and baseline of activity. Using a type of binding reporter, loss-of-signal activity can be used to understand changes in enzymatic activity as they relate to gene SLC6A4. To generalize the intended target to other relatable targets, this assay endpoint is annotated to the transporter intended target family, where the subfamily is SLC6 / Monoamine.
human Serotonin Transporter (SET), SLC6A4 (gene 6532), sequence (P31645 whole entry, looked up): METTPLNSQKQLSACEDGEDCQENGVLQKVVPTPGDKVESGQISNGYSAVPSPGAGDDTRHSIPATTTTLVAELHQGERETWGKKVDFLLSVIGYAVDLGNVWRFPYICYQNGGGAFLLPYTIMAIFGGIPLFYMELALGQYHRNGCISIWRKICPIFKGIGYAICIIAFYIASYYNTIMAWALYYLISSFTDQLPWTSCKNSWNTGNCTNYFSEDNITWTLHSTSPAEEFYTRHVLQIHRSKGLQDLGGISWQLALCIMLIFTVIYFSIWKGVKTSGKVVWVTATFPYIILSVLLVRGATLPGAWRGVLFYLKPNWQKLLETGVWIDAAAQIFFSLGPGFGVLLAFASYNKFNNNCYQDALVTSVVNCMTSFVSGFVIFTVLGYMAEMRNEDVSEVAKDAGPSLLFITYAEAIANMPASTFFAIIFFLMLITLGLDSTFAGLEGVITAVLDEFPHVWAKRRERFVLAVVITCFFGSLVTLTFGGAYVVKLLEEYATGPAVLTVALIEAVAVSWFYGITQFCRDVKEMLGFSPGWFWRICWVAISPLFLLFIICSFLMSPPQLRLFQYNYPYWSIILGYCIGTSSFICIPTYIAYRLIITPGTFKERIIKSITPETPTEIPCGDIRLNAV
Human recombinant serotonin transporter expressed in human HEK-293 cells are used in modified Tris-HCl buffer pH 7.4. A 2 ug aliquot is incubated with 0.4 nM [3H]Paroxetine for 60 minutes at 25C. Non-specific binding is estimated in the presence of 10 uM imipramine. Transporters are filtered and washed. The filters are then counted to determine [3H]Paroxetine specifically bound. Compounds are screened at 10 uM. Membrane protein may change from lot to lot; the concentration used will be adjusted if necessary.
On to `CCCCC[C@H](O)CC(=O)CCc1ccc(O)c(OC)c1`, for which the result was inactive.

Broadly, the AC50 is the midpoint of the concentration-response curve, whichever way the signal moves. As for `O=C(/C=C/c1ccc(O)cc1)CC(=O)/C=C/c1ccc(O)cc1`, the AC50 was 3200 nM (active).

Turning to `COc1cc(/C=C/C(=O)CC(=O)/C=C/c2ccc(O)c(OC)c2)ccc1O`, the AC50 is 2120 nM (active).
